Test results reported in PMC5540273 (PLoS ONE, 2017).

Key:
Details in all cases: concentration: 1 μM, replicates: in singlicate; n = 1
GRK7 = system: GRK7
GSK3A = system: GSK3A
GSK3B = system: GSK3B
HASPIN = system: T1, HASPIN
T1 construct: gene GSG2

HCK = system: HCK
HIPK1 = system: HIPK1
HIPK2 = system: HIPK2
HIPK3 = system: HIPK3
HIPK4 = system: HIPK4
HPK1 = system: HPK1
HUNK = system: HUNK
ICK = system: ICK
IGF1R = system: IGF1R
IKK-alpha = system: T2, IKK-alpha
T2 construct: gene CHUK

IKK-beta = system: T3, IKK-beta
T3 construct: gene IKBKB

IKK-epsilon = system: T4, IKK-epsilon
T4 construct: gene IKBKE

INSRR = system: INSRR
INSR = system: INSR
IRAK1 = system: IRAK1
IRAK3 = system: IRAK3
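Further: KINOMEscan kinase panel screen.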

| SMILES | %Inh (GRK7) | %Inh (GSK3A) | %Inh (GSK3B) | %Inh (HASPIN) | %Inh (HCK) | %Inh (HIPK1) | %Inh (HIPK2) | %Inh (HIPK3) | %Inh (HIPK4) | %Inh (HPK1) | %Inh (HUNK) | %Inh (ICK) | %Inh (IGF1R) | %Inh (IKK-alpha) | %Inh (IKK-beta) | %Inh (IKK-epsilon) | %Inh (INSRR) | %Inh (INSR) | %Inh (IRAK1) | %Inh (IRAK3) |
| --- | --- | --- | --- | --- | --- | --- | --- | --- | --- | --- | --- | --- | --- | --- | --- | --- | --- | --- | --- | --- |
| CS(=O)(=O)c1ccc(-c2c(-c3ncn[nH]3)sc(N3CCOCC3)c2C#N)cc1 | 43% | 0% | 24% | 0% | 43% | 38% | 24% | 28% | 8% | 0% | 0% | 0% | 7% | 36% | 29% | 24% | 15% | 0% | 0% | 100% |
| Cc1ccccc1-n1cnc2c(N)ncnc21 [SKF-97510] | 0% | 1% | 0% | 0% | 0% | 0% | 0% | 0% | 0% | 0% | 1% | 0% | 0% | 0% | 0% | 0% | 0% | 0% | 0% | 0% |
| Cc1cc(NCC(c2ccccc2)c2ccccc2)nc(NCc2ccc(C(F)(F)F)cc2)n1 [GW497681] | 0% | 4% | 0% | 0% | 0% | 0% | 0% | 0% | 0% | 23% | 13% | 0% | 27% | 0% | 0% | 26% | 0% | 0% | 23% | 0% |
| CC(C)(C)c1ccc(C(=O)Nc2cn3cc(Cl)ccc3n2)cc1 | 0% | 3% | 0% | 0% | 1% | 0% | 0% | 0% | 0% | 4% | 43% | 0% | 0% | 0% | 100% | 0% | 0% | 0% | 0% | 23% |
| O=C(Nc1ccccc1)Nc1cccc(Oc2ccc3nccn3n2)c1 | 0% | 50% | 0% | 4% | 24% | 0% | 27% | 0% | 9% | 33% | 18% | 0% | 0% | 7% | 0% | 0% | 0% | 0% | 9% | 1% |
| O=c1cc(N2CCOCC2)nc2n(Cc3cccc(Cl)c3Cl)ccn12 [GSK2286295] | 0% | 8% | 12% | 1% | 0% | 13% | 0% | 14% | 28% | 31% | 0% | 3% | 12% | 0% | 25% | 10% | 0% | 5% | 0% | 3% |
| CC1=C(C(=O)Nc2cc3cn[nH]c3cc2F)C(c2ccc(C(F)(F)F)cc2)CC(=O)N1 (stereo not shown) [GSK429286] | 0% | 10% | 24% | 0% | 0% | 0% | 0% | 13% | 0% | 29% | 20% | 13% | 0% | 0% | 56% | 5% | 0% | 0% | 31% | 5% |
| Clc1cc(Cl)cc(Nc2ccnc(Nc3cc(Cl)cc(Cl)c3)n2)c1 [GSK175726] | 0% | 30% | 0% | 0% | 10% | 32% | 1% | 7% | 0% | 38% | 0% | 7% | 16% | 0% | 10% | 39% | 0% | 13% | 15% | 2% |
| COc1ccc(Nc2nccc(NCCNC(=O)Nc3ccccc3F)n2)cc1 [GSK1379901] | 0% | 30% | 13% | 0% | 0% | 0% | 0% | 7% | 0% | 36% | 9% | 0% | 10% | 0% | 11% | 12% | 0% | 0% | 36% | 8% |
| CC(=O)Nc1nc2cnc(Nc3cc(NC(=O)c4cccc(CCC#N)c4)ccc3C)nc2s1 | 6% | 0% | 0% | 21% | 21% | 15% | 20% | 6% | 5% | 0% | 0% | 0% | 0% | 10% | 0% | 33% | 0% | 34% | 19% | 21% |
| COc1cc2ncn(-c3cc(OCC4CCCO4)c(C(N)=O)s3)c2cc1OC (stereo not shown) [GSK204607] | 0% | 20% | 0% | 26% | 0% | 7% | 0% | 17% | 52% | 15% | 0% | 0% | 6% | 0% | 0% | 24% | 0% | 0% | 0% | 0% |
